Assay results as given in PubChem BioAssay (NCATS).
Records with an inconclusive call do not appear. Calls of active or inactive are those of the source. Unless noted, calls follow the shape of the dose curve; as a rule, active = well fitted curve in the direction sought with a large enough effect; inconclusive = small, poorly fitted or top-dose-only effect, or another doubt; inactive = no such curve, though single readings can be large; an effect the other way counts as inactive or inconclusive.

How the values were obtained:
[1] = AP1 Signaling Pathway (AID 357; active = well fitted curve in either direction with a large enough effect, not every such curve was filed as active;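 also: ME-180 reporter cells stimulated with EGF at its EC50 level; % is scaled to controls: 0 for no effect and ±100 for the full control effect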); details: ME-180 AP-1-bla reporter, EGF-induced, beta-lactamase ratio, 5 h; at 7.69 µM (top of the series) unless noted
Method in brief: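 A ratiometric CCF4 readout (405 nm excitation; 460 and 530 nm emission) quantified AP-1-driven beta-lactamase in ME-180 cells after 5 h with compound and EC50 EGF; AC50 values were derived for activators and inhibitors.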

[2] = target: Cytochrome P450 1A2 (Homo sapiens) (UniProt P05177); experiment: p450-cyp1a2 (AID 410; calls by dose curve; also: potency is read from the fitted curve at half-maximal effect;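 as to activity change, negative = inhibition: -100% = full effect of reference inhibitor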)
Sequence of Cytochrome P450 1A2 (Homo sapiens) (P05177 whole entry, looked up): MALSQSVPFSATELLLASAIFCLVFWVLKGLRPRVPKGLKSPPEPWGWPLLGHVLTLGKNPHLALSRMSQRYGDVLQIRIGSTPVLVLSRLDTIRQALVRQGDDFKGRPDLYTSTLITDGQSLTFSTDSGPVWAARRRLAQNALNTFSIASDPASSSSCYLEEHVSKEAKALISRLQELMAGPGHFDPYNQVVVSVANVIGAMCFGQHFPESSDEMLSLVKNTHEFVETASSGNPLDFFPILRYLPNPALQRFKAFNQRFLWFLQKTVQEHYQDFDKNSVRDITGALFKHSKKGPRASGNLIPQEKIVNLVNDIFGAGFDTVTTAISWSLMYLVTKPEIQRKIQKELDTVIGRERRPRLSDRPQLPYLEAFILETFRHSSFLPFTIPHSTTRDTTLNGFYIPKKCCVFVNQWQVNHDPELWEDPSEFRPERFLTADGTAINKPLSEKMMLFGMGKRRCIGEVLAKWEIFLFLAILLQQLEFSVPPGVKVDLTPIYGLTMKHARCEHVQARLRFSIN
Method in brief: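 20nM CYP1A2, 100uM Luciferin-ME (=Km), 100mM KPO4; cpd 10 min RT; +NADPH regen, 60 min RT; stop/detect 20 min; luminescence. Normalized to furafylline 57 uM = full inhibition.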

[3] = Stat Signaling Pathway (AID 446; active = well fitted curve in either direction with a large enough effect, not every such curve was filed as active;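 also: ME-180 cervical cancer cells given 40 pM IL-6 alongside compound; SIE-controlled beta-lactamase reporter measured as 460/530 nm FRET emission ratio; % is scaled to controls: 0 for no effect and ±100 for the full control effect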); details: ME-180 (cervical carcinoma) SIE beta-lactamase reporter, IL-6 stimulated, 5 h; at 7.69 µM (top of the series) unless noted
Method in brief: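 Compound effects on IL-6-induced STAT reporter activity were measured in ME-180 cells. After overnight culture, cells were co-treated with 40 pM IL-6 for 5 hrs before beta-lactamase substrate loading at room temperature.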

[4] = target: Glucocorticoid receptor (Homo sapiens) (UniProt P04150); experiment: GR-GFP Redistribution (AID 450;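 active = compounds whose dose series gives a full or clear partial fitted curve of increased nuclear translocation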; also: potency is read from the fitted curve at half-maximal effect); details: U2OS GR-GFP nuclear translocation, laser cytometry, 2 h
Sequence of Glucocorticoid receptor (Homo sapiens) (P04150 whole entry, looked up, the tested form may be a part): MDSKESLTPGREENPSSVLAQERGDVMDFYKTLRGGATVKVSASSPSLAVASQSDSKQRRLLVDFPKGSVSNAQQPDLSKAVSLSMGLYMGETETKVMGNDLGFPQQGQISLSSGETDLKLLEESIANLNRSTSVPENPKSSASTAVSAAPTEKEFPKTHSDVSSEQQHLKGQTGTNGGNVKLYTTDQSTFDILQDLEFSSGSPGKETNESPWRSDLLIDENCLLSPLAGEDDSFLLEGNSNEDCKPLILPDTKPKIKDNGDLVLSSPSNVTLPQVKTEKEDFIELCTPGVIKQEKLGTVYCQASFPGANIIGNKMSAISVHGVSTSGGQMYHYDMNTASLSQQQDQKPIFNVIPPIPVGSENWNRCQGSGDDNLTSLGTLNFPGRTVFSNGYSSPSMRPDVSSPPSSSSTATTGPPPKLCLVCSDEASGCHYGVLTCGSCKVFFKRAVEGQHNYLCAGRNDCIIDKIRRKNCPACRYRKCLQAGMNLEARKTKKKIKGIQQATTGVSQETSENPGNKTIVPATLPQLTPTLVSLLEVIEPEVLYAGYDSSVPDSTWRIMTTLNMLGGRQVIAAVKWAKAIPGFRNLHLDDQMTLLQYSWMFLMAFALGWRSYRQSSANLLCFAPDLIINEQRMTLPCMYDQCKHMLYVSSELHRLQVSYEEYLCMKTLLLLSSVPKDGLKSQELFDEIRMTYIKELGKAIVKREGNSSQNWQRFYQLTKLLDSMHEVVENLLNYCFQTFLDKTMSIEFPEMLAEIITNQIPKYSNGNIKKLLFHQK

[5] = target: Glucocorticoid receptor (Homo sapiens) (UniProt P04150); experiment: GR-EFC Redistribution (AID 451; calls by dose curve; also: potency is read from the fitted curve at half-maximal effect); details: CHO-K1 GR-EFC translocation, beta-gal luminescence, 2 h
Method in brief: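 Translocation of GR-ED fusion to nuclear EA restores b-gal, read by luminescence after 1 h room-temperature detection. Engineered CHO-K1 biosensor cells, 1,000/well, exposed 2 h at 37 C to titrations up to 46 uM final.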

[6] = target: Mitogen-activated protein kinase 10 (Mus musculus) (UniProt Q61831); experiment: JNK3 AlphaScreen Assay (AID 530; active = well fitted curve in either direction with a large enough effect, not every such curve was filed as active;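 also: kinase came from lysate of stimulated human HepG2 cells; signal reports phosphorylation of biotinylated GST-cJun 1-79 at Ser73 with 10 µM ATP; % is scaled to controls: 0 for no effect and ±100 for the full control effect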)
Method in brief: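 Kinase buffer: 20 mM Tris-HCl pH 7.6, 10 mM MgCl2, 1 mM DTT, 0.1 mM Na3VO4, 0.01% Tween-20; ATP 10 uM. Substrate biotin-GST-cJun(1-79), enzyme from activated HepG2 lysates. Detection by Ser73 phospho-antibody AlphaScreen.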

[7] = target: Cytochrome P450 3A4 (Homo sapiens) (UniProt P08684); experiment: qHTS Assay for Inhibitors and Substrates of Cytochrome P450 3A4 (AID 884); also: potency is read from the fitted curve at half-maximal effect; nearly all actives have a fitted effect of over 50% in size
Sequence of Cytochrome P450 3A4 (Homo sapiens) (P08684 whole entry, looked up): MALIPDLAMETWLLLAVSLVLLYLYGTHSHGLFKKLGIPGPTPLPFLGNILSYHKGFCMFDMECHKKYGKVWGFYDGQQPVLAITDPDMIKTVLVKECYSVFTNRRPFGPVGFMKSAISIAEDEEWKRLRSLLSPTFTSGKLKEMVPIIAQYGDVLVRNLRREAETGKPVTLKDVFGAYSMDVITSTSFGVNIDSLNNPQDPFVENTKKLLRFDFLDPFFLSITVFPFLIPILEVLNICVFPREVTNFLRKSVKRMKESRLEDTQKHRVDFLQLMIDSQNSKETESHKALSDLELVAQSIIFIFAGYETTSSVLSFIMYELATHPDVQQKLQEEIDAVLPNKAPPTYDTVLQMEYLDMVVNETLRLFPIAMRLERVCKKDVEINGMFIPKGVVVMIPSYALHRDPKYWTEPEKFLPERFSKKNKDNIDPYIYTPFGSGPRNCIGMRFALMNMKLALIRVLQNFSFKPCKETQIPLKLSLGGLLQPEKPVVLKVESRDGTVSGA
Method in brief: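 Luminescent readout of luciferin produced by CYP3A4 (20 nM) dealkylation of Luciferin-PPXE, 25 uM (its KM). NADPH-driven reaction ran 60 min at RT after 10 min compound preincubation; data scaled to 57 uM ketoconazole as 100% inhibition.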

[8] = target: Cytochrome P450 3A4 (Homo sapiens) (UniProt P08684); experiment: qHTS Assay for Activators of Cytochrome P450 3A4 (AID 885); also: nearly all actives have a fitted effect of over 65% in size
Method in brief: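 CYP3A4 activity: Luciferin-PPXE O-dealkylation, 25uM substrate, 200mM KPO4, RT throughout. Read-out is luciferase luminescence; higher values reflect activation.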

[9] = target: Cytochrome P450 2D6 (Homo sapiens) (UniProt P10635); experiment: qHTS Assay for Inhibitors and Substrates of Cytochrome P450 2D6 (AID 891); also: potency is read from the fitted curve at half-maximal effect; nearly all actives have a fitted effect of over 60% in size
Method in brief: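 Luminescent read-out of luciferin formed by 5 nM human CYP2D6 demethylating 30 uM Luciferin-ME EGE (Km level) over 60 min at room temperature after NADPH regeneration addition. Data normalized to full inhibition by 1.43 uM quinidine.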

[10] = target: Cytochrome P450 2C19 (Homo sapiens) (UniProt P33261); experiment: qHTS Assay for Inhibitors and Substrates of Cytochrome P450 2C19 (AID 899); also: potency is read from the fitted curve at half-maximal effect; nearly all actives have a fitted effect of over 60% in size
Sequence of Cytochrome P450 2C19 (Homo sapiens) (P33261 whole entry, looked up): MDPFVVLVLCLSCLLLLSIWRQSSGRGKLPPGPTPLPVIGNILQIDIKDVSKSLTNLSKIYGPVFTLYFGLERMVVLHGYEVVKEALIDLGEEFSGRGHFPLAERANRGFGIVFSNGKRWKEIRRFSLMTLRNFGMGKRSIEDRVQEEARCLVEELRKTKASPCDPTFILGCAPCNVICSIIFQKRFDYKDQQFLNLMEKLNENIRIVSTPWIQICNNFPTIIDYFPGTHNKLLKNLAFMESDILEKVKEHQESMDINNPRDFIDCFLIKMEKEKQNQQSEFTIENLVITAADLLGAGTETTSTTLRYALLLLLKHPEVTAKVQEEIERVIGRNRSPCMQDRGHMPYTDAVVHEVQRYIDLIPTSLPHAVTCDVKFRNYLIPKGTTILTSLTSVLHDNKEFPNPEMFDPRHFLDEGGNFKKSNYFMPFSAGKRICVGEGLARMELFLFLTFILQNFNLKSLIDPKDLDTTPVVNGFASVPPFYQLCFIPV
Method in brief: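 5nM enzyme + 10uM Luciferin-H EGE (=KM), 50mM KPO4; cpd pin-transferred, 10 min 37C; NADPH regen, 60 min 37C; stopped w/ luciferin detection reagent, 20 min; luminescence. Normalized to 57uM ketoconazole (AC100).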

[11] = target: Dual specificity protein kinase CLK4 (Homo sapiens) (UniProt Q9HAZ1); experiment: qHTS Assay for Inhibitors of CDC-like Kinase 4 (Kinase-Glo Assay) (AID 1770); also: nearly all actives have a fitted effect of over 65% in size; also: potency is read from the fitted curve at half-maximal effect
Sequence of Dual specificity protein kinase CLK4 (Homo sapiens) (Q9HAZ1 whole entry, looked up): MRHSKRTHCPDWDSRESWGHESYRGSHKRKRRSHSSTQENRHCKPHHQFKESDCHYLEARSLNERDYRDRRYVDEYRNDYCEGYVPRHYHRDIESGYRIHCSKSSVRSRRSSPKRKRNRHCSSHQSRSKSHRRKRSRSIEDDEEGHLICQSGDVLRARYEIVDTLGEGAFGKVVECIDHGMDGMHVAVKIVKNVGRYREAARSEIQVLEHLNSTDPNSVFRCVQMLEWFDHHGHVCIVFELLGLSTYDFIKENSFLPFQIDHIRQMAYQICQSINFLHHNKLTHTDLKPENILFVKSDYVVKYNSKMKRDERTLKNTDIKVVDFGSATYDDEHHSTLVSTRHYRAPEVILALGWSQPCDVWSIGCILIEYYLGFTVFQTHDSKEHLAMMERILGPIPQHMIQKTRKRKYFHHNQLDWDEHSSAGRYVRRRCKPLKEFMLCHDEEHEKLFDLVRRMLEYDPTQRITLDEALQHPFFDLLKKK
Method in brief: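 Clk4 25 nM, RS peptide 100 uM, ATP 1 uM, pH 7.5 Tris, 10 mM MgCl2, 2.5 mM DTT; 4.5 h RT; ATP depletion read by Kinase-Glo luminescence.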

[12] = target: Dual specificity protein kinase CLK4 (Homo sapiens) (UniProt Q9HAZ1); experiment: qHTS Assay for Inhibitors of CDC-like Kinase 4 (ADP-Glo Assay) (AID 1771); also: nearly all actives have a fitted effect of over 70% in size; also: potency is read from the fitted curve at half-maximal effect
Method in brief: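 25 nM Clk4, 100 uM RS peptide, 1 uM ATP (final); 2 mM MgCl2, 0.5 mM EGTA, 2.5 mM DTT, 0.01% Triton X-100; 1 hr RT. ADP-Glo readout: ATP depletion 45 min, conversion/luciferase 30 min, luminescence.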

[13] = target: Ubiquitin carboxyl-terminal hydrolase 1 (Homo sapiens) (UniProt O94782); experiment: Inhibitors of USP1/UAF1: Pilot qHTS (AID 504865);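 also: rhodamine fluorescence freed from ubiquitin-rhodamine substrate followed over time; top concentration of the series differs between compounds; % is scaled to controls: 0 for no effect and ±100 for the full control effect; nearly all actives have a fitted effect of over 35% in size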
Sequence of Ubiquitin carboxyl-terminal hydrolase 1 (Homo sapiens) (O94782 whole entry, looked up): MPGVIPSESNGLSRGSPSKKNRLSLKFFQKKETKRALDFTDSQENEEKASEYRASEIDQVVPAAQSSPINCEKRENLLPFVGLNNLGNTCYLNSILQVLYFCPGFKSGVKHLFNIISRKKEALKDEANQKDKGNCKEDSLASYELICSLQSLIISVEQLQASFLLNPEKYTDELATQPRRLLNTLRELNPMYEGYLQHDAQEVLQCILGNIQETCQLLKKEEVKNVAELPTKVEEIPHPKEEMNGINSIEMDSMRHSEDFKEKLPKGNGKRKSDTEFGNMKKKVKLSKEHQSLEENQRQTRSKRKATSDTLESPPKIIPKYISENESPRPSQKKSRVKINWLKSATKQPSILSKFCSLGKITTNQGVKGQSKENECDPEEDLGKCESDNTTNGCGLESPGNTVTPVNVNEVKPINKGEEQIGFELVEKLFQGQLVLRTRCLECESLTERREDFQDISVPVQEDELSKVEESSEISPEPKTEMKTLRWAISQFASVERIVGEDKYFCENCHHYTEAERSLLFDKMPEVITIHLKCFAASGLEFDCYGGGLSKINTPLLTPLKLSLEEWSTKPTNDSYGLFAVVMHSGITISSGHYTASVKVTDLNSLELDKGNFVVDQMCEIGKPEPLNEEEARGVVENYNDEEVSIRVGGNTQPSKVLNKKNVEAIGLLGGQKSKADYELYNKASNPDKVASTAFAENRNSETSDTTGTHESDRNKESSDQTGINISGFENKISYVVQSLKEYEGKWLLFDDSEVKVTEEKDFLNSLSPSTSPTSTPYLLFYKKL
Method in brief: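 Enzyme-free wells gave the negative control, while test wells held 1nM USP1/UAF1 preincubated with compound for 15 min at room temperature. Ub-Rho at 150nM final started the reaction, and fluorescence at 480/540 nm was recorded kinetically.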

[14] = Primary qHTS for small molecule stabilizers of the endoplasmic reticulum resident proteome: Secreted ER Calcium Modulated Protein (SERCaMP) assay (AID 1508630); also: % is scaled to controls: 0 for no effect and ±100 for the full control effect
Method in brief: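 The SH-SY5Y reporter protocol was run at 3 concentrations up to 38.3 uM (primary) or 11 concentrations (follow-up): 16 h compound, 100 nM thapsigargin for 4 h, then extracellular luciferase luminescence.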

[15] = target: Lysosomal acid glucosylceramidase (Homo sapiens) (UniProt P04062); experiment: Glucocerebrosidase-p2 (AID 348; in the data active = potency below about 10 µM; also: potency is read from the fitted curve at half-maximal effect); details: purified GBA, blue fluorogenic substrate, 40 min
Sequence of Lysosomal acid glucosylceramidase (Homo sapiens) (P04062 whole entry, looked up): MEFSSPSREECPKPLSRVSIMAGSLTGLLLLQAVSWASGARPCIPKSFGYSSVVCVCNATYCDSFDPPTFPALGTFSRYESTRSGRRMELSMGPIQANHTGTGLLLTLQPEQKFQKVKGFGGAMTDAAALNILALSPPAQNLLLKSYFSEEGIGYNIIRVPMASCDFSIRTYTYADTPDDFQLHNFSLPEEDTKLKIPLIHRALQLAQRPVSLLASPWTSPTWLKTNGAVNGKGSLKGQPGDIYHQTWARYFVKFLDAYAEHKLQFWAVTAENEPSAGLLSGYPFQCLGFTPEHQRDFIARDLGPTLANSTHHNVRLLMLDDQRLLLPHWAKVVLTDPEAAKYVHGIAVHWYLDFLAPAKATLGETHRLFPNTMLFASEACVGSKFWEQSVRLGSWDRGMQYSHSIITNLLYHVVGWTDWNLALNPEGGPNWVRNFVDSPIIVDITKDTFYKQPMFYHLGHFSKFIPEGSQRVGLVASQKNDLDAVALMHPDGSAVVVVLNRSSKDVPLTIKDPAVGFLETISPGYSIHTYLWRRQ
Method in brief: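 Normal human glucocerebrosidase (0.2 nM) with blue fluorogenic substrate (80 uM final) in citrate/phosphate pH 5.9 with 10mM sodium taurocholate, 0.01% tween-20; 40 min RT, NaOH/glycine stop; fluorescence Ex 365/Em 440; AC50 from a titration from 0.6 nM upwards.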

[16] = NFAT Signaling Pathway (AID 444; active = well fitted curve in either direction with a large enough effect, not every such curve was filed as active); details: Jurkat NFAT-bla M1, carbachol, beta-lactamase ratio, 5 h; at 7.69 µM (top of the series) unless noted
Method in brief: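 Read-out: CCF4 FRET ratio (460 nm/530 nm) after 1 h RT dye loading, used for %activity and AC50 from titration series. Cells: Jurkat NFAT-β-lactamase/M1 line, treated with compound plus 1 uM carbachol for 5 h, 37 °C.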

[17] = target: Dual specificity protein kinase CLK4 (Homo sapiens) (UniProt Q9HAZ1); experiment: qHTS Assay for Inhibitors of CDC-like Kinase 4 (ADP-FP Assay) (AID 1795); also: nearly all actives have a fitted effect of over 60% in size; also: potency is read from the fitted curve at half-maximal effect
Method in brief: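 Kinase activity was followed as ADP output, converted from fluorescence polarization with a calibration curve. Reactions ran one hour at low ATP (1 uM) with RS peptide substrate.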

[18] = target: 3',5'-cyclic-AMP phosphodiesterase 4B (Homo sapiens) (UniProt Q07343); experiment: qHTS Assay for Inhibitors of PDE-IV (AID 607; active = well fitted activation curve with a large enough effect in the main read-out, with a control signal flat, not every such curve was filed as active; also: % of control where 0% means no effect)
Sequence of 3',5'-cyclic-AMP phosphodiesterase 4B (Homo sapiens) (Q07343 whole entry, looked up): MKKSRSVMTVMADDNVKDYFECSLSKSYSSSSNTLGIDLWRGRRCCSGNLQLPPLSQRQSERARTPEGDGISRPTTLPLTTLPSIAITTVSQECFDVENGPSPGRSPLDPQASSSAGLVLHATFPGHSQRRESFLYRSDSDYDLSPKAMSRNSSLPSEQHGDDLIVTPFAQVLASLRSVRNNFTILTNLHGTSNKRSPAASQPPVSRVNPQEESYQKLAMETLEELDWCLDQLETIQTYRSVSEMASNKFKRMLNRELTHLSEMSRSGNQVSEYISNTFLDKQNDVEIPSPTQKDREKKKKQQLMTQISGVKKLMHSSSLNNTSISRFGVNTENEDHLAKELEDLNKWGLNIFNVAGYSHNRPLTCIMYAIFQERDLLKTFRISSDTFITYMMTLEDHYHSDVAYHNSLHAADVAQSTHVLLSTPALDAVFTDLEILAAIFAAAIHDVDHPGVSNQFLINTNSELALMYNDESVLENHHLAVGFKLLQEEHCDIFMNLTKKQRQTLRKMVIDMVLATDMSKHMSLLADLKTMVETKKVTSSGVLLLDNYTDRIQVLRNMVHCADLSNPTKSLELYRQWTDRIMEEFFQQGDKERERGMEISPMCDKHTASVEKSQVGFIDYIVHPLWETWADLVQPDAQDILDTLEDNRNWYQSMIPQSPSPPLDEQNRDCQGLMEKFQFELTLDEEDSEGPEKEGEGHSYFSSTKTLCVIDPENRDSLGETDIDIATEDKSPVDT
Method in brief: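 ACTOne HEK293 cells carry a modified cAMP-gated CNG channel and express endogenous PDE4; plated 1000 cells/well, compounds up to 22.9 uM final. Membrane-potential dye fluorescence (ex 535/em 590) was read; parental cells received 10 uM forskolin + 100 uM RO 20-1724.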

[19] = target: Cytochrome P450 2C9 (Homo sapiens) (UniProt P11712); experiment: qHTS Assay for Inhibitors and Substrates of Cytochrome P450 2C9 (AID 883); also: nearly all actives have a fitted effect of over 60% in size; also: potency is read from the fitted curve at half-maximal effect
Method in brief: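 Inhibition of CYP2C9 is scored as loss of luminescence, with 57uM sulphaphenazole defining 100% inhibition. Substrate Luciferin-H is used at 100uM, equal to its KM; enzyme at 10nM in 25mM KPO4, 60 min at 37C with NADPH regeneration.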

COc1ccc2[nH]cc(CCNc3nc(-c4cccnc4)nc4ccccc34)c2c1
inactive: activity change, negative = inhibition [1] -14.3% | activity, negative = inhibition [3] -15.6% | Potency [4] > 46 µM | Potency [5] > 46 µM | Potency [6] | Potency [8] | Potency [13] | outcome [14]
active: Potency [2] 0.501 µM | Potency [7] 1.58 µM | Potency [9] 6.31 µM | Potency [10] 501 nM | Potency [11] 11.2 µM | Potency [12] 7.94 µM

c1ccc2c(N3CCOCC3)nc(-c3ccoc3)nc2c1
active: Potency [2] 1.26 µM | Potency [7] 6.31 µM | Potency [17] 14.1 µM
inactive: Potency [15] > 11.4 µM | activity change, negative = inhibition [1] -5.2% | activity change, negative = inhibition [16] 12.4% | activity, negative = inhibition [3] -2.69% | Potency [4] > 46 µM | Potency [5] > 46 µM | Potency [6] | Potency [8] | Potency [11] | Potency [13] | outcome [14]

CN(C)c1ccc(-c2cncnc2Nc2ccccc2)cc1
active: Potency [2] 0.398 µM | Potency [7] 0.631 µM | Potency [10] 316 nM | Potency [11] 22.4 µM
inactive: Potency [15] > 11.4 µM | activity change, negative = inhibition [1] -29.4% | activity change, negative = inhibition [16] -2.66% | activity, negative = inhibition [3] -12% | Potency [4] > 46 µM | Potency [5] > 46 µM | Potency [8] | Potency [17] | Potency [13] | outcome [14]

NC(=O)c1ccccc1-c1nc(-n2ccnc2)c2ccccc2n1
active: Potency [2] 2.51 µM | Potency [7] 3.98 µM
inactive: Potency [15] > 11.4 µM | activity change, negative = inhibition [1] 11.1% | activity change, negative = inhibition [16] -3.23% | activity, negative = inhibition [3] -1.41% | Potency [4] > 46 µM | Potency [5] > 46 µM | Potency [6] | Potency [18] | Potency [8] | Potency [11] | Potency [17] | Potency [13] | outcome [14]

COc1ccc(Oc2ncc3nc(-c4cn(C)c5ccccc45)c(=O)n(C)c3n2)cc1
inactive: Potency [15] > 11.4 µM | activity change, negative = inhibition [1] -24.2% | Potency [2] | activity change, negative = inhibition [16] -8.09% | activity, negative = inhibition [3] 1.51% | Potency [4] > 9.22 µM | Potency [5] > 46 µM | Potency [18] | Potency [19] | Potency [8] | Potency [11] | Potency [17] | Potency [13] | outcome [14]

COc1ncc2nc(-c3ccc(F)cc3)c(=O)n(Cc3ccc(F)cc3)c2n1
inactive: Potency [15] > 11.4 µM | activity change, negative = inhibition [1] 1.72% | activity change, negative = inhibition [16] -1.74% | activity, negative = inhibition [3] -13.2% | Potency [4] > 9.22 µM | Potency [5] > 46 µM | Potency [6] | Potency [18] | Potency [8] | Potency [11] | Potency [17] | Potency [13] | outcome [14]
active: Potency [2] 1.58 µM | Potency [7] 3.16 µM

CNc1ncnc2ccc(-c3ccccc3C#N)cc12
active: Potency [2] 1 µM | Potency [11] 6.31 µM | Potency [12] 7.08 µM
inactive: activity change, negative = inhibition [1] 21.4% | activity change, negative = inhibition [16] 23.3% | activity, negative = inhibition [3] -1.74% | Potency [4] > 46 µM | Potency [5] > 46 µM | Potency [6] | Potency [18] | Potency [8] | Potency [13] | outcome [14]

COc1ccc2[nH]cc(CCNc3ncncc3-c3cccc(NS(C)(=O)=O)c3)c2c1
inactive: activity change, negative = inhibition [1] -19.1% | activity change, negative = inhibition [16] 15.3% | activity, negative = inhibition [3] -18.7% | Potency [4] > 46 µM | Potency [5] > 46 µM | Potency [6] | Potency [18] | Potency [8] | Potency [13] | outcome [14]
active: Potency [2] 12.6 µM | Potency [19] 398 nM | Potency [7] 0.398 µM | Potency [9] 3.16 µM | Potency [10] 5010 nM | Potency [11] 25.1 µM | Potency [12] 35.5 µM

Cc1ccccc1-c1cncnc1NCc1cccnc1
inactive: Potency [15] > 11.4 µM | activity change, negative = inhibition [1] -2.76% | activity change, negative = inhibition [16] -14.1% | activity, negative = inhibition [3] 4.91% | Potency [4] > 46 µM | Potency [5] > 46 µM | Potency [6] | Potency [18] | Potency [8] | Potency [11] | Potency [17] | Potency [13] | outcome [14]
active: Potency [2] 15.8 µM | Potency [7] 0.631 µM | Potency [10] 398 nM

COc1ccccc1CNc1cc(-c2ccoc2)ncn1
active: Potency [2] 15.8 µM
inactive: Potency [15] > 11.4 µM | activity change, negative = inhibition [1] -15.7% | activity change, negative = inhibition [16] -9.53% | activity, negative = inhibition [3] 6.29% | Potency [4] > 46 µM | Potency [5] > 46 µM | Potency [6] | Potency [18] | Potency [8] | Potency [11] | Potency [17] | Potency [13] | outcome [14]

N#CCCn1c(=O)cnc2cnc(Oc3cccc(Cl)c3)nc21
inactive: activity change, negative = inhibition [1] 5.43% | activity change, negative = inhibition [16] -14% | activity, negative = inhibition [3] -4.72% | Potency [4] > 9.22 µM | Potency [5] > 46 µM | Potency [6] | Potency [18] | Potency [11] | Potency [12] | Potency [13] | outcome [14]

N#CCCn1c(=O)c(-c2ccccc2)nc2cnc(Nc3ccccc3)nc21
inactive: Potency [15] > 11.4 µM | activity change, negative = inhibition [1] -19.8% | activity change, negative = inhibition [16] -16.9% | activity, negative = inhibition [3] -23.1% | Potency [6] | Potency [11] | Potency [17] | Potency [13] | outcome [14]
active: Potency [2] 0.794 µM
